The list is not random: actives were taken first. Their share in the collection is about 4.7%.
D1 PAM = enhances dopamine response at the human D1 receptor | P21728 | HEK293 TREx D1 cells, calcium flux, dopamine EC20 potentiation | potentiation, % at 10 µM | 360,000 compounds, 0.036% hits; in the data active = potentiation above about 30%; note: 0% is about no effect
Target sequence (P21728 whole entry, looked up): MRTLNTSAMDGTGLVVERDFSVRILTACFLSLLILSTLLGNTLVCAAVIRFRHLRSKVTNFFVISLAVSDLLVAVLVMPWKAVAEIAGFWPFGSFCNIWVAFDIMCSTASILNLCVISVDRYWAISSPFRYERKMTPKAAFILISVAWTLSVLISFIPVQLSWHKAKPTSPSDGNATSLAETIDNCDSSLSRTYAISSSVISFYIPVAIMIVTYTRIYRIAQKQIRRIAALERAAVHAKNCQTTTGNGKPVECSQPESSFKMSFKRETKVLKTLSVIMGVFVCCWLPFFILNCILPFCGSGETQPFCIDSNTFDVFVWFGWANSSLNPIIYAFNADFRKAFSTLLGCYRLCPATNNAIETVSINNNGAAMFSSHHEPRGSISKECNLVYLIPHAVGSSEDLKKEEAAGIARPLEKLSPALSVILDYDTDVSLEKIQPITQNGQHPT
TRHR PAM = allosteric enhancers of human TRH receptor; 360,000 compounds, 0.66% hits; enhancement, % at 2 µM; TRHR cells, fluo-8 calcium fluorescence, EC20 TRH enhancement; AID 493056; P34981; in the data active = enhancement above about 30%; note: 0% is about no effect
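Enhancer read-out: after compound pinning and an initial kinetic agonist-mode read, an EC20 of TRH (10 nM final) was injected and fluo-8 calcium signal (Ex 480/Em 530) followed at 1 s/cycle for 100 cycles in TRHR-expressing cells.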
D1 antagonist = blocks dopamine activation of the human D1 receptor. P21728. 360,000 compounds, 3.2% hits. activity change, negative = inhibition, % at 10 µM. HEK293 TREx D1 cells, calcium flux, dopamine EC80; stronger effect = lower value; in the data active = activity change below about -30%; note: % is set by controls: 0 for no effect and ±100 for the full control effect
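Compound effects on dopamine-evoked calcium signalling were measured in tetracycline-induced HEK293 Trex D1 cells. Dopamine at EC80 followed a 180 s compound pre-read, and fluorescence was tracked kinetically for 180 s more.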
D1 ag = activates the human D1 dopamine receptor | P21728 | HEK293 T-REx D1 cells, calcium flux, agonist mode | activation, % at 2 µM | 360,000 compounds, 1% hits; note: 0% is about no effect
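Inducible HEK293 T-REx D1 cells, force-coupled to calcium signalling, were plated at 4000 cells/well with tetracycline and held overnight at 30 C. After no-wash calcium dye loading, compound-evoked calcium rise over 180 s flagged agonists.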
TRHR ag = agonists of human TRH receptor. P34981. TRHR cells, calcium flux fluo-8, FDSS agonist mode. activation, % at 2 µM. 360,000 compounds, 0.18% hits; note: 0% is about no effect
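Fluo-8-loaded TRHR cells; 10 s baseline, compound added, kinetic Ca2+ fluorescence read 1/s, agonist mode.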
The depositor's hits bear a star; x = no result shown; ! = repeats disagree. Cut-off read from the data, not from the text of the source, unless noted: active = activation above about 30%; inactive = the rest.

SMILES | D1 PAM | TRHR PAM | D1 antagonist | D1 ag | TRHR ag
N#CC1(NC(=O)COC(=O)c2cc(O)c3ccccc3c2O)CCCCC1 | -3 | 13 | -40* | 10 | 0
CCCCCCCCCn1c2c(c(=N)c3c1CCC3)CCCC2 | 2 | -1 | 8 | 85* | 4
O=C(O)c1ccc(CSc2nnnn2-c2ccc(F)cc2)cc1 | -9 | 1 | -31* | 0 | 0
CCN(CC(=O)Nc1ccc(OC)cc1)C(=O)c1ccc(N2CCCC2=O)cc1 | -2 | -1 | 8 | 4 | 1
Cc1cccc(N(C(=O)c2csnn2)C(C(=O)NC2CCCC2)c2ccncc2)c1 (centres undefined) | -3 | 20 | 6 | 0 | -1
CSc1oc(-c2ccccc2)nc1S(=O)(=O)c1ccc(C)cc1 | -7 | -2 | -35* | 4 | 1
CN(C)CCN(C(=O)c1cccs1)c1nc2cc3c(cc2s1)OCCO3 | 0 | 1 | -3 | 4 | 0
O=C(Nc1csc([N+](=O)[O-])c1)Nc1c(Cl)cccc1Cl | -7 | 0 | -45* | 9 | 0
C=CCN(CC(=O)NCc1ccc(F)cc1)C(=O)c1csnn1 | 9 | 0 | -35* | 4 | 0
COc1cccc(C(c2nnnn2CC2CCCO2)N2CCN(C(=O)c3ccco3)CC2)c1OC (centres undefined) | -1 | 2 | -38* | 6 | 0
CC1C(=O)N2CCCc3cc(S(=O)(=O)Nc4ccc(Br)cc4F)cc1c32 (centres undefined) | -2 | 0 | -30* | 0 | 0
CC1(C(=O)CSc2nc3ccccc3[nH]2)CCC(=O)O1 (centres undefined) | -6 | -7 | -16 | 0 | 0
Cc1nnc(N/N=C/c2cccc(OCc3ccc(Cl)c(Cl)c3)c2)n1N | -3 | 5 | -1 | 1 | 0
COc1ccc(NC(=S)N/N=C2/CCCc3c(C)cc(C)cc32)cc1 | 4 | -1 | -40* | 1 | 0
O=C(C1COc2ccccc2O1)N1CCN(c2nc3ccccc3s2)CC1 (centres undefined) | -8 | 3 | -62* | 6 | 0
CC1CCCN(S(=O)(=O)c2ccc3c(c2)c(=O)nc2ccccn23)C1 (centres undefined) | -8 | -3 | -15 | 0 | 0
Oc1ccccc1-c1nc(NCc2ccco2)c2ccccc2n1 | -2 | -3 | -3 | 2 | 1
Cc1ccc(S(=O)(=O)NCCc2ccncc2)cc1 | -3 | 16 | -1 | 0 | -1
O=[N+]([O-])c1ccc(/C=N/NC(=S)Nc2ccccc2F)o1 | -4 | -1 | -53* | 3 | 0
Cc1ccc(NC(=O)CN2C(=O)C3CC=C(Cl)CC3C2=O)cc1 (centres undefined) | -2 | -2 | 9 | 1 | 0
CCc1cc2c(cc3c(=O)n(CCCC(=O)NCc4cccc(Cl)c4)ncn32)s1 | 1 | 15 | -25 | 2 | 1
CCN1CCN(c2cc(=O)n(C3CCCCC3)c(=O)[nH]2)CC1 | -3 | 34* | -9 | 1 | 0
CCCCN(C)C(=O)c1cn(CC)c2ccc(S(=O)(=O)N(C)C)cc2c1=O | x | 0 | -31* | 3 | 0
CCCN1C(=O)S/C(=C\c2ccc(N3CCOCC3)cc2C)C1=O | -6 | 10 | -3 | 5 | -1
O=C(Nc1ccc(Br)cc1)NC1CCCCCCC1 | -9 | -5 | -7 | 9 | 1
SMILES | D1 PAM | TRHR PAM | D1 antagonist | D1 ag | TRHR ag
O=C(Nc1cc(F)ccc1F)c1ccc2c(c1)nnn2C1CCCC1 | -3 | -1 | 14 | 5 | 0
COc1ccc(NC(=O)c2ccc(COc3ccccc3Br)o2)cc1OC | -8 | 16 | -37* | 1 | -2
O=C(N/N=C/c1ccc(OC(=O)c2ccccc2Cl)cc1)c1cc(O)cc(O)c1 | -2 | 2 | -7 | 2 | 1
O=C(CCc1nnc2n(CCc3ccccc3)c(=O)c3ccccc3n12)NCCCN1CCCCC1 | -6 | -4 | -56* | 0 | 0
Cc1cc(CNC(=O)COC(=O)c2ccc(Cl)c(N)c2)cc(C)c1O | -3 | 13 | -6 | 7 | 0
COc1ccc2c3c(cccc13)C(=O)CC2 | -10 | 8 | 0 | 52* | 122*
COc1ccc(-c2noc(CCC(=O)NCCCN3CCN(c4ccc(F)cc4)CC3)n2)cc1 | -16 | -4 | -73* | 35* | 0
CSc1ncc(Cl)c(C(=O)Nc2c(C(=O)c3ccc(Cl)cc3)oc3ccccc23)n1 | -1 | 47* | 1 | 3 | 0
Cc1ccc(S(=O)(=O)c2cc3c(=O)n4cccc(C)c4nc3n(Cc3ccco3)c2=N)cc1C | -2 | 5 | -1 | 2 | 2
CCC1CN(C(=O)Nc2cccc3c2CCCC3)c2cc(Cl)ccc2O1 (centres undefined) | 1 | -1 | 3 | 6 | 1
Cc1nn(C2CCS(=O)(=O)C2)c(Cl)c1/C=C/C(=O)OCC(N)=O (centres undefined) | -7 | 33* | -15 | 2 | 1
O=C(CCCc1ccccc1)NCCC1=CCCCC1 | -4 | 0 | -10 | 0 | -2
COc1ccc(/C=C(/NC(=O)/C=C/c2ccccc2)C(=O)O)cc1 | 6 | 34* | 14 | -1 | 0
COCCCNS(=O)(=O)c1ccc(SC)cc1 | -3 | -1 | -4 | 3 | 0
CCOc1ccc(NC(=O)CSc2nnc(Cn3cnc([N+](=O)[O-])n3)n2CC)cc1 | -14 | 1 | -38* | 2 | 0
CC1CCN(S(=O)(=O)c2ccc3c(ccc(=O)n3CC(=O)Nc3cccc(F)c3)c2)CC1 | 0 | -2 | 12 | 5 | 0
CC(C)/C=N/Nc1nc(-c2ccc(Br)cc2)cs1 | -2 | 2 | -46* | 0 | 0
COc1ccc(-c2cc(C(=O)NCCc3ccccc3)c3c(-c4ccc(Cl)cc4)[nH]nc3n2)cc1 | -3 | -6 | 7 | 6 | 1
COc1ccc(OC)c(NC(=O)[C@H](CSCc2ccccc2)N2Cc3ccccc3C2=O)c1 | -6 | -5 | -3 | 6 | 0
CCc1nc2ccc(C(=O)Nc3nnc(C)s3)cc2nc1CC | -8 | 1 | -42* | 3 | 0
O=C(CSc1nnnn1-c1cccc2ccccc12)Nc1ccc(C(=O)O)cc1 | -2 | 3 | 21 | 9 | 0
CN(Cc1ccc(F)cc1)C(=O)c1cc(S(=O)(=O)N2CCCCC2)ccc1N1CCOCC1 | -6 | 5 | 4 | 1 | 0
COC(=O)CCCC(=O)N1CCCC(C(=O)c2ccccc2SC)C1 (centres undefined) | -5 | 1 | -20 | 3 | -1
CC(O)CNc1nc2sc3c(c2c(=O)n1Cc1ccco1)CCCCC3 (centres undefined) | 1 | 4 | 7 | 34* | -1
N#Cc1ccc(COC(=O)CN2C(=O)NC3(CCCC3)C2=O)cc1 | 0 | -7 | 1 | 1 | 0
